# Measurements: PubChem BioAssay
# Active and inactive are the calls of the source.
# How the values were obtained:
# Albumin (Bos taurus) = Albumin (Bos taurus) (UniProt P02769); assay: compounds binding labelled BSA control protein – biochemical, small-molecule microarray, Alexa647 label, 635/667 nm fluorescence, artefact control for SMM control protein annotation, profiling panel (AID 1118); details: BSA-A647 binding, fluorescence 635 nm, higher = more signal;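 also: score merges 667 nm emission intensity and signal-to-noise per printed compound spot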
# [1] = probe aXIP binding to arrayed compounds – biochemical, NeuroSMM set, 635/667 nm fluorescence, primary screen (AID 1119); details: small-molecule microarray, higher = more signal, called active from +8 up or from −8 down;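 also: probe is the protein aXip251-270 applied at 1 µg/mL to compound-printed slides; binding of probe to printed compounds measured as 667 nm fluorescence plus signal to noise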
# [2] = probe aNOTCH3 binding on compound microarray – biochemical, small-molecule microarray, 635/667 nm fluorescence, primary screen (AID 1120); details: higher = more signal;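 also: probe is a biotin-tagged antibody raised against NOTCH3 rather than NOTCH3 protein; score merges spot fluorescence near 667 nm with spot signal to noise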
# [3] = probe aNOTCH2 binding on compound microarray – biochemical, small-molecule microarray, 635/667 nm fluorescence, primary screen (AID 1121); details: higher = more signal;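 also: score merges feature fluorescence read at 667 nm with its signal to noise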
# [4] = molecular target: Carbonic anhydrase 2 (Homo sapiens) (UniProt P00918); assay: compounds binding carbonic anhydrase 2 – biochemical, small-molecule microarray, Alexa647-labelled CAII, profiling panel (AID 1122); details: CAII-A647 binding fluorescence, higher = more signal
# [5] = COS7 lysate on small-molecule microarray, probe aHis, 635 nm (AID 1123); details: COS7 cell lysate, fluorescence, higher = more signal;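 also: z-score combines 667nm fluorescence intensity with signal-to-noise per printed compound spot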
# [6] = probe aLAP1 signal on lysate-treated microarray – cell lysate, small-molecule microarray, COS7 lysate, primary screen (AID 1124); details: probe aLAP1, fluorescence, higher = more signal;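 also: lysate comes from COS7 cells expressing LAP1 and is applied at 0.3 µg/mL; score merges spot fluorescence near 667 nm with signal-to-noise over triplicate slides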
# Sam68 (KHDRBS1) = assay: compounds binding KHDRBS1 protein – biochemical, small-molecule microarray, 635 nm fluorescence, primary screen (AID 1125); details: higher = more signal;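 also: score merges 667 nm channel intensity with signal to noise over triplicate slides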
# [7] = system: Chordin-like protein 2 (CHRDL2); assay: compounds binding chordin-like 2 – biochemical, small-molecule microarray, 635 nm fluorescence, primary screen (AID 1126); details: fluorescence 635 nm, higher = more signal;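 also: printed compound slides probed with Chrdl2 protein at 4 µg/mL for 1 h at 4 C; score merges 667 nm emission intensity with signal to noise over three replicate slides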
# [8] = molecular target: Concanavalin-A (Canavalia ensiformis) (UniProt P02866); assay: compounds binding concanavalin A lectin – biochemical, small-molecule microarray, Alexa647 label, 635 nm, artefact control for SMM control protein annotation, primary screen (AID 1127); details: ConA-A647 binding fluorescence, higher = more signal;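 also: z combines 667 nm emission intensity with signal-to-noise across three replicate slides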
# [9] = compounds binding Alexa647 anti-His antibody – biochemical, small-molecule microarray, 635 nm fluorescence, artefact control for SMM control protein annotation, primary screen (AID 1128); details: higher = more signal;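 also: score merges feature fluorescence with signal-to-noise for each printed compound spot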
# [10] = system: Human papillomavirus type 1a E7 protein (residues 1-88); assay: HPV1a E7 small-molecule binders, primary screen, biochemical, small-molecule microarray, residues 1-88, 635 nm (AID 1129); details: small-molecule microarray binding, fluorescence 635 nm; higher = more signal
# [11] = molecular target: Focal adhesion kinase 1 (Homo sapiens) (UniProt Q05397); assay: PTK2 protein binding on printed compound slides – biochemical, small-molecule microarray, 635/667 nm fluorescence, BSA, DTT, primary screen (AID 1130); details: 635 nm fluorescence, higher = more signal;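 also: composite of spot emission at 667 nm and signal to noise over triplicate slides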
# [12] = system: Fibrinogen (Alexa647-labelled); assay: Alexa647-fibrinogen binding to printed small molecules – biochemical, small-molecule microarray, 635/667 nm fluorescence, artefact control for SMM control-protein annotation, profiling panel (AID 1131); details: fibrinogen-A647 binding fluorescence, higher = more signal;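 also: z-score merges 667 nm fluorescence with per-spot signal-to-noise over triplicate slides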
# [13] = molecular target: Follistatin (Homo sapiens) (UniProt P19883); assay: FST protein binding to printed compounds – biochemical, small-molecule microarray, 635/667 nm fluorescence, primary screen (AID 1132); details: 635 nm fluorescence, higher = more signal
# [14] = molecular target: Fibroblast growth factor 2 (Homo sapiens) (UniProt P09038); assay: basic fibroblast growth factor binding to printed compounds – biochemical, small-molecule microarray, 635/667 nm fluorescence, primary screen (AID 1133); details: FGF2, fluorescence 635/667, higher = more signal
# [15] = JC-1 mitochondrial potential readout, lung cancer cells – cell-based, A549, JC-1 fluorescence, basal, 24 h, 100 nL, profiling panel (AID 1138); details: higher = more signal;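 also: A549 lung adenocarcinoma cells under basal conditions with no added stimulus; test concentration not given here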
# Lefty1 = Lefty1 protein binding to printed compounds – biochemical, small-molecule microarray, 635/667 nm fluorescence, primary screen (AID 1139); details: fluorescence 635/667, higher = more signal
# [16] = system: wheat germ agglutinin (Triticum aestivum), Alexa647-labelled; assay: Alexa647-WGA lectin binding to printed small molecules – biochemical, small-molecule microarray, 635/667 nm fluorescence, artefact control for SMM control-protein annotation, profiling panel (AID 1140); details: WGA-A647 binding, 635 nm fluorescence, higher = more signal;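 also: score merges 667 nm feature emission with signal to noise over triplicate slides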
# [17] = molecular target: Luciferin 4-monooxygenase (Photinus pyralis) (UniProt P08659); assay: inhibition of purified Photinus pyralis luciferase – biochemical, luminescence, purified enzyme, 2006 set, primary screen (AID 1141); details: purified firefly luciferase, SteadyGlo luminescence, 30 min; higher = more signal, called active from +8 up or from −8 down;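 also: cell-free assay with purified firefly luciferase at 100 ng per well in PBS; test concentration not given here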
# Luciferin 4-monooxygenase (Photinus pyralis), sequence (P08659 whole entry, looked up): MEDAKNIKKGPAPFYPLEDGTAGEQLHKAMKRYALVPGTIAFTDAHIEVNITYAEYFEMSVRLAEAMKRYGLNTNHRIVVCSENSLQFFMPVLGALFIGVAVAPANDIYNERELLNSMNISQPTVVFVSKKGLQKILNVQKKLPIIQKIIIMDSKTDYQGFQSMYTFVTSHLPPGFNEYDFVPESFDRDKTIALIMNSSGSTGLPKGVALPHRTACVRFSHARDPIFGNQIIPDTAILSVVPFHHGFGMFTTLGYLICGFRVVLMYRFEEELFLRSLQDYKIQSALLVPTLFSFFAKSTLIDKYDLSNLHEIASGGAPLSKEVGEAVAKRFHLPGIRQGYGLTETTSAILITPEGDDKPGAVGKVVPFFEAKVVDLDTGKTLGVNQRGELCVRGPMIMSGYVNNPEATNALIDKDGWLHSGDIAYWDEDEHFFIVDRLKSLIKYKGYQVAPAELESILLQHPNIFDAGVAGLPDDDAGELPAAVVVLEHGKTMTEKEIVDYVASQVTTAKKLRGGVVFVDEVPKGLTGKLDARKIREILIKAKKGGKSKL
# Albumin (Bos taurus), sequence (P02769 whole entry, looked up): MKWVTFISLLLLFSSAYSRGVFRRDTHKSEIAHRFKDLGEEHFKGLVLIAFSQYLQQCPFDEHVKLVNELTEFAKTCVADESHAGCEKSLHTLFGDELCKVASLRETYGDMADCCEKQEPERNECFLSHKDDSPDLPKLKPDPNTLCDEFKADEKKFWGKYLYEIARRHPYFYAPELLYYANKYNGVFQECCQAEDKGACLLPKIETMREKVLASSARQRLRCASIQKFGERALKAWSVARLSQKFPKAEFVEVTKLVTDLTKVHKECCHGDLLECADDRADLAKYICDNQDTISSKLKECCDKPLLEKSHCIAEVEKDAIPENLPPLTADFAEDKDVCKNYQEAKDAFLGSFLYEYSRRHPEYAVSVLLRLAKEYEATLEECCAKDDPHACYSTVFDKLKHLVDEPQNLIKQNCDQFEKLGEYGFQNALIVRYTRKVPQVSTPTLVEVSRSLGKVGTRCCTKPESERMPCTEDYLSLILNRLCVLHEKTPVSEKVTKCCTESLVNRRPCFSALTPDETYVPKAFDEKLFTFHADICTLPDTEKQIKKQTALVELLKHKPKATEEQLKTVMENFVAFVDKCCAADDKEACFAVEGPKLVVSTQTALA
# Focal adhesion kinase 1 (Homo sapiens), sequence (Q05397 whole entry, looked up): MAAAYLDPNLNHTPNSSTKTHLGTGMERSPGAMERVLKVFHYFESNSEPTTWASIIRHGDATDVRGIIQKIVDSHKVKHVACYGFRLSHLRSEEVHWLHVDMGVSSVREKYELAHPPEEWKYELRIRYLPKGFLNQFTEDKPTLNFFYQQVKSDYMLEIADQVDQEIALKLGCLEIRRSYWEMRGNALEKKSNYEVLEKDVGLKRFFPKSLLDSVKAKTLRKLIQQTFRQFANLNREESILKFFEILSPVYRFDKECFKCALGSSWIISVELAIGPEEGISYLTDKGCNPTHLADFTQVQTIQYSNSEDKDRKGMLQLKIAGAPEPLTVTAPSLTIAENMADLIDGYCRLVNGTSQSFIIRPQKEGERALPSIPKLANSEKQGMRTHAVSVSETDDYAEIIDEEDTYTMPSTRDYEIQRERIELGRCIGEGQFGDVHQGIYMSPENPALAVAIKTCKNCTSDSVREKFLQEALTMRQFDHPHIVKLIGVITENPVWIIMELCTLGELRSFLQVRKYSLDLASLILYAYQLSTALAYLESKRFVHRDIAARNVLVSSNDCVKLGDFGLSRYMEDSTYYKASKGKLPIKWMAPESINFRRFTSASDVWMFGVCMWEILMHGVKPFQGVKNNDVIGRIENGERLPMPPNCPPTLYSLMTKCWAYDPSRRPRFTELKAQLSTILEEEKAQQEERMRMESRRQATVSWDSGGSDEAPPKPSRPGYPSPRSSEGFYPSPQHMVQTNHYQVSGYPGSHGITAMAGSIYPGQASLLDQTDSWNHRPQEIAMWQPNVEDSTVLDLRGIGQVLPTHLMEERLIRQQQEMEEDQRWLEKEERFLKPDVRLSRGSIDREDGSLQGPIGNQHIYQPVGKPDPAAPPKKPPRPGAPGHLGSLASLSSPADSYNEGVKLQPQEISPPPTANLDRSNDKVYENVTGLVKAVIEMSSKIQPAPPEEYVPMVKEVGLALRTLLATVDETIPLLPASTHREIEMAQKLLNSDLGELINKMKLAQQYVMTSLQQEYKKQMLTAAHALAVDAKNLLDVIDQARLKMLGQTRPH
# Concanavalin-A (Canavalia ensiformis), sequence (P02866 whole entry, looked up): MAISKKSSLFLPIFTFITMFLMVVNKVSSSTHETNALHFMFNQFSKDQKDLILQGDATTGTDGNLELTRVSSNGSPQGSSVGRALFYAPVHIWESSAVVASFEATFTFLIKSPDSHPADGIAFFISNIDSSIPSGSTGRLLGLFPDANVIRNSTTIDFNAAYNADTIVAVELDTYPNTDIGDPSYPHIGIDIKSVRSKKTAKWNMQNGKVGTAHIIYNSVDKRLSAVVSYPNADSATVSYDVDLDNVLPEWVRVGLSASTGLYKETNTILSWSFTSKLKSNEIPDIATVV
# Fibroblast growth factor 2 (Homo sapiens), sequence (P09038 whole entry, looked up): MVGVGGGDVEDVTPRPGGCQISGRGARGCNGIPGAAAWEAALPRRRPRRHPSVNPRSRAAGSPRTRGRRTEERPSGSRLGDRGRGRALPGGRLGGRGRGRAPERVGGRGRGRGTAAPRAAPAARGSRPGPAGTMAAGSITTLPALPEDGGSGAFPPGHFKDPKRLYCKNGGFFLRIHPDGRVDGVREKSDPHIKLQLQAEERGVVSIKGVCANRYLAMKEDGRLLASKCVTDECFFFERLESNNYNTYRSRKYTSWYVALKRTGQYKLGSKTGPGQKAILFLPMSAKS
# Follistatin (Homo sapiens), sequence (P19883 whole entry, looked up): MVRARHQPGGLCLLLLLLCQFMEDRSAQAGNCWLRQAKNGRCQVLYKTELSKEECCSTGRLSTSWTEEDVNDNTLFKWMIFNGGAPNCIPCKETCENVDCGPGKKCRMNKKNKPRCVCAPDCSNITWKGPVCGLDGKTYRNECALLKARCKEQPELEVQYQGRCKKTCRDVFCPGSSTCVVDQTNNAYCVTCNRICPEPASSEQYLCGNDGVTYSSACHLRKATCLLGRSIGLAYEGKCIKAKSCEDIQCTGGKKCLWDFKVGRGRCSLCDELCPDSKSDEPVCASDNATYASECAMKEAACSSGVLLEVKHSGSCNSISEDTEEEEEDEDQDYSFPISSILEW
smiles,measurement,setting,value
CCOC(=O)C1=C[C@@H](c2ccccc2)N(S(=O)(=O)c2ccc(C)cc2)[C@H]1c1ccc(OC)cc1,composite z-score,Albumin (Bos taurus),0.72
same,composite Z-score,[1],-0.0164 (inactive)
same,composite z-score,[2],0.815
same,composite z-score,[3],0.493
same,composite z-score,[4],0.614
same,composite z-score,[5],1.71
same,composite z-score,[6],0.755
same,composite z-score,Sam68 (KHDRBS1),1.32
same,composite z-score,[7],-0.224
same,composite z-score,[8],1.1
same,composite z-score,[9],0.546
same,composite z-score,[10],0.957
same,composite z-score,[11],0.501
same,composite z-score,[12],0.935
same,composite z-score,[13],0.609
same,composite z-score,[14],0.217
same,z-score,[15],1.77
same,composite z-score,Lefty1,-0.0395
same,composite z-score,[16],1.11
same,z-score,[17],1.51 (inactive)
C=CCNC(=O)[C@H]1[C@@H]2C(=O)O[C@@H](c3ccccc3)[C@@H](c3ccccc3)N2[C@@H](c2ccccc2OCCO)[C@]12C(=O)N(C(=O)OCCOC)c1ccc(C#CC3(O)CCCCCC3)cc12,composite z-score,Albumin (Bos taurus),0.604
same,composite Z-score,[1],0.359 (inactive)
same,composite z-score,[2],0.0225
same,composite z-score,[3],0.0018
same,composite z-score,[4],0.309
same,composite z-score,[5],1.79
same,composite z-score,[6],1.05
same,composite z-score,Sam68 (KHDRBS1),1.29
same,composite z-score,[7],0.174
same,composite z-score,[8],0.815
same,composite z-score,[9],0.977
same,composite z-score,[10],1.18
same,composite z-score,[11],0.325
same,composite z-score,[12],0.579
same,composite z-score,[13],0.785
same,composite z-score,[14],0.226
same,z-score,[15],-0.634
same,composite z-score,Lefty1,0.876
same,composite z-score,[16],0.763
same,z-score,[17],-1.64 (inactive)
CN(C)C(=O)[C@]1(Cc2ccccc2CN=[N+]=[N-])N=C(c2ccc(OCCCO)cc2)O[C@@H]1c1ccccc1,composite z-score,Albumin (Bos taurus),0.349
same,composite Z-score,[1],-0.4 (inactive)
same,composite z-score,[2],0.113
same,composite z-score,[3],-0.0896
same,composite z-score,[4],0.402
same,composite z-score,[5],2.06
same,composite z-score,[6],0.454
same,composite z-score,Sam68 (KHDRBS1),1.3
same,composite z-score,[7],-1.08
same,composite z-score,[8],1.04
same,composite z-score,[9],2.24
same,composite z-score,[10],1.22
same,composite z-score,[11],0.48
same,composite z-score,[12],0.947
same,composite z-score,[13],0.987
same,composite z-score,[14],0.658
same,z-score,[15],-0.439
same,composite z-score,Lefty1,0.035
same,composite z-score,[16],1.02
same,z-score,[17],0.582 (inactive)
CC(CO)N1C(=O)[C@@H]2[C@H]3C(=O)OCC=C[C@H]3OC23C=CCN(Cn2nnc4ccccc42)C(=O)[C@@H]13 (stereo not given in full),composite z-score,Albumin (Bos taurus),-0.779
same,composite Z-score,[1],0.6 (inactive)
same,composite z-score,[2],-0.256
same,composite z-score,[3],-0.13
same,composite z-score,[4],0.419
same,composite z-score,[5],0.523
same,composite z-score,[6],-0.199
same,composite z-score,Sam68 (KHDRBS1),-0.766
same,composite z-score,[7],-0.851
same,composite z-score,[8],-0.967
same,composite z-score,[9],-1.02
same,composite z-score,[10],-1.43
same,composite z-score,[11],-0.432
same,composite z-score,[12],-0.8
same,composite z-score,[13],-0.72
same,composite z-score,[14],-0.358
same,z-score,[15],-0.528
same,composite z-score,Lefty1,-0.406
same,composite z-score,[16],-0.596
same,z-score,[17],0.27 (inactive)
COc1ccc([Si](C)(C)[C@@H]2[C@@H](CC(=O)N3Cc4ccccc4C[C@H]3CO)O[C@]3(C(=O)N(Cc4ccc(N5C(=O)c6cccc7cccc5c67)cc4)c4ccccc43)[C@H]2C)cc1,composite z-score,Albumin (Bos taurus),-0.604
same,composite Z-score,[1],0.535 (inactive)
same,composite z-score,[2],0.171
same,composite z-score,[3],-0.0728
same,composite z-score,[4],0.351
same,composite z-score,[5],1.25
same,composite z-score,[6],-0.0469
same,composite z-score,Sam68 (KHDRBS1),1.31
same,composite z-score,[7],1.18
same,composite z-score,[8],0.988
same,composite z-score,[9],0.0827
same,composite z-score,[10],1.18
same,composite z-score,[11],0.949
same,composite z-score,[12],0.706
same,composite z-score,[13],1.33
same,composite z-score,[14],1.59
same,z-score,[15],1.2
same,composite z-score,Lefty1,1.11
same,composite z-score,[16],0.323
same,z-score,[17],-1.05 (inactive)
CCOC(=O)C[C@H]1[C@H](OC(=O)Cc2ccc3c(c2)OCO3)[C@@H](NC(=O)C2CCCCC2)c2cc(OCCCO)ccc2N1C(=O)c1ccccc1,composite z-score,Albumin (Bos taurus),0.869
same,composite Z-score,[1],0.394 (inactive)
same,composite z-score,[2],-0.0647
same,composite z-score,[3],-0.14
same,composite z-score,[4],0.112
same,composite z-score,[5],0.469
same,composite z-score,[6],0.124
same,composite z-score,Sam68 (KHDRBS1),0.249
same,composite z-score,[7],-0.311
same,composite z-score,[8],0.833
same,composite z-score,[9],0.0657
same,composite z-score,[10],-0.0497
same,composite z-score,[11],0.408
same,composite z-score,[12],0.744
same,composite z-score,[13],-0.2
same,composite z-score,[14],0.0099
same,z-score,[15],1.76
same,composite z-score,Lefty1,0.218
same,composite z-score,[16],0.0468
same,z-score,[17],-1.23 (inactive)
